Results filed as inconclusive are left out. Activity calls are given as the source filed them. Rule for the calls: active = hit-call score of the fitted dose curve at least 0.9, where 1 is the maximum; inconclusive = response in the unintended direction; inactive = score below 0.9.

A short description of this assay: ACEA_AR_antagonist_AUC_viability: ACEA Biosciences xCELLigence Real-Time Cell Analysis on Androgen Receptor Antagonism for Viability (AID 2283776).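 Note: hits lower the growth signal relative to DMSO meaning cytotoxicity.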 As for the experimental part: ACEA_AR_antagonist is a cell-based, single-readout assay that uses 22Rv1, a human prostate cancer cell line, with measurements taken at 80 hours after chemical dosing in a 384-well plate, although TO5 and TO6 (mc0.srcf) used a 96-well plate. Differences in plate size can be ignored given data normalization.ACEA_AR_80hr is one of two assay component(s) measured or calculated from the […] assay. It is designed to make measurements of real-time cell-growth kinetics, a form of growth reporter, as detected with electrical impedance signals by Real-Time Cell Electrode Sensor (RT-CES) technology.Data from the assay component ACEA_AR_antagonist_AUC_viability was analyzed in the positive analysis fitting direction relative to DMSO as the negative control and baseline of activity. Using a type of growth reporter, loss-of-signal activity can be used to understand changes in the viability. Furthermore, this assay endpoint can be referred to as a secondary readout, because this assay has produced multiple assay endpoints where this one serves a viability function. To generalize the intended target to other relatable targets, this assay endpoint is annotated to the cell cycle intended target family, where the subfamily is cytotoxicity.
The xCELLigence system Multi-E-Plate stations were used to measure the time-dependent response to chemicals. Each compound was tested in an eight-point, 1:4 serial dilution series starting at a maximum final concentration of 100 uM. A maximum starting concentration of 0.5% DMSO was present in the 100 uM chemical samples and was diluted along with the test article dilution series. The screen was performed in biological duplicate using two separate, 96-well, E-Plates 96 for each dilution series (n = 2). Positive controls (MG132 and testosterone) and a negative control (assay media) were tested in quadruplicate on each testing plate. Then, 0.5% and 0.125% DMSO were tested in duplicates in each plate to serve as solvent controls for the 2 highest concentrations of testing compounds: 100 uM and 25 uM. Reference compounds were tested with 8 concentrations with 1:5 serial dilutions. All screening was carried out by ACEA Biosciences, Inc. (San Diego, CA). 22Rv1 cells purchased from ATCC were maintained in media supplemented with 10% fetal bovine serum (FBS). Before screening, 22Rv1 cells were preconditioned in assay medium. Cells were then detached and seeded in E-Plates 96 in assay medium. After overnight monitoring of growth once every hour, compounds were added to […] cells and remained in the medium until the end of the experiment. Cellular responses were then recorded once every 5 min for the first 5 h, and once every hour for an additional 100 h.
Regarding `CCCCCCCCn1sc(Cl)c(Cl)c1=O`, the outcome was inactive.
The same measure, in the same setting: as for `O=C1C=CC(=O)N1c1ccccc1`, the entry is “inactive”.
Regarding `CCN=C1C=CC(=C(c2ccc(N(CC)CC)cc2)c2ccc(N(CC)CC)cc2)c2ccccc21`, the half-maximal activity concentration (AC50) was 134 nM (active).
As to `COCCOCCC[Si](C)(O[Si](C)(C)C)O[Si](C)(C)C`, the result was inactive.
Same read-out and setting: as for `C[C@]12CC[C@H]3C(=CCc4cc(O)ccc43)[C@@H]1CCC2=O`, the entry is “inactive”; as for `CCOC(OCC)OCC`, “inactive”; as for `N#Cc1ccccc1O`, “inactive”.
Regarding `CCC(Cc1c(I)cc(I)c(N)c1I)C(=O)O` (stereo not given), the outcome was inactive.
The same measure, in the same setting: under `CCOC(=O)C1CC(=O)C(=C(O)C2CC2)C(=O)C1` (stereo not given) stands “inactive”; under `CC(C)(C)c1cc(CCC(=O)OCC(COC(=O)CCc2cc(C(C)(C)C)c(O)c(C(C)(C)C)c2)(COC(=O)CCc2cc(C(C)(C)C)c(O)c(C(C)(C)C)c2)COC(=O)CCc2cc(C(C)(C)C)c(O)c(C(C)(C)C)c2)cc(C(C)(C)C)c1O`, “inactive”.
Consider `CC(C)Nc1ccc(NC(C)C)c2c1C(=O)c1ccccc1C2=O`, for which the compound was classed as inactive.
In the case of `CCN=c1cc2oc3cc(NCC)c(C)cc3c(-c3ccccc3C(=O)OCC)c-2cc1C`, the AC50 was 13.8 nM (active).
As to `CCCCCCCCCc1ccc(OCCO)cc1`, the AC50 is 14200 nM (active).
With `CCCCOC(=O)C(C)O` (stereo not given), the result was inactive.
Same read-out and setting: as for `CC(C)(C)c1cc(Cc2cc(C(C)(C)C)c(O)c(C(C)(C)C)c2)cc(C(C)(C)C)c1O`, the entry is “inactive”.
In the case of `CCCCCCCCCCCCC[N+](C)(C)Cc1ccccc1`, the AC50 was 3310 nM (active).
As to `CCCCCCCCCCCCCC[P+](CCCC)(CCCC)CCCC`, the AC50 was 13.8 nM (active).
Regarding `CCCCC(CC)COC(=O)c1ccc(N(C)C)cc1` (stereo not given), the compound was called inactive.
On the same count and under the same terms, as for `Cc1ccc(O)c(-n2nc3ccccc3n2)c1`, the entry is “inactive”; as for `CCCCCCCC/C=C\CCCCCCCC(=O)OCC(O)CO` (stereo not given), “inactive”.

The record behind these values is PubChem BioAssay (EPA / NIEHS).
